According to PubChem BioAssay (Tox21):
Results filed as inconclusive are left out. Where a call stands in place of a potency, no number is given. Activity calls are given as the source filed them. The call rests on the fitted dose curve; in most records, active means well fitted cell-killing curve with a large enough effect in the repeat runs; inconclusive means weak or mixed curves, or effect the other way; inactive means no such curve, though single readings can be large or run the other way.
Potency means the concentration at half of the fitted maximal effect.

Assay: qHTS assay for identifying genotoxic compounds that show differential cytotoxicity against isogenic chicken DT40 cell lines with known DNA damage response pathways - Rev3 mutant cell line (AID 743014); further: nearly all actives have a fitted effect of over 55% in size
Settings: chicken DT40 Rev3-/- viability, CellTiter-Glo, 40 h; series mostly up to 68.4 µM
With CCCCCCCCCCCCCCCC(=O)OC/C=C(C)/C=C/C=C(C)/C=C/C1=C(C)CCCC1(C)C the Potency was “inactive”. With CC(C(=O)O)c1ccc(-c2ccccc2)c(F)c1 (stereo not given) the Potency was “inactive”. For CC(O)C1CCCCC1 (stereo not given), the Potency was “inactive”. For C=C(C)C(=O)OC(C)C, the Potency was “inactive”. With CCOC(=O)CC(C)C the Potency was “inactive”. For CC(Cc1cccc(C(F)(F)F)c1)NCCOC(=O)c1ccccc1 (stereo not given), the Potency was 23.7 µM (active). With COc1ccccc1OC(=O)Oc1ccccc1OC the Potency was “inactive”. For O=C(O)COC(=O)Cc1ccccc1Nc1c(Cl)cccc1Cl, the Potency was “inactive”. With Cc1ncsc1CCO the Potency was “inactive”. With CC1(C)[C@H]2CC[C@]1(C)[C@H](O)C2 the Potency was “inactive”. For NCCCOCCOCCOCCCN, the Potency was 10.9 µM (active). In the case of FC(F)(F)C(F)(F)C(F)(F)C(F)(F)C(F)(F)C(F)(F)CCI, the Potency is reported as “inactive”. With Cc1ccc(C)o1 the Potency was “inactive”. With CCCCCC/C=C/C=O the Potency was “inactive”. For O=C(c1ccccc1)c1ccc2n1CCC2C(=O)O (stereo not given), the Potency was “inactive”. With Nc1nc(N)c2nc(CNc3ccc(C(=O)N[C@@H](CCC(=O)O)C(=O)O)cc3)cnc2n1 the Potency was 13.3 µM (active). With O=C(O)C(c1ccc(Cl)cc1)c1ccc(Cl)cc1 the Potency was “inactive”. With NC(=S)N/N=C/c1cccnc1 the Potency was “inactive”. With CC(C)CC=O the Potency was “inactive”. In the case of CC(=O)SCc1ccco1, the Potency is reported as “inactive”. With CC(=O)OCCc1ccccc1 the Potency was “inactive”. In the case of COc1cc(C(C)(C)C)c(O)c(C(C)(C)C)c1, the Potency is reported as 27.3 µM (active). For CC(=O)O[C@H]1C[C@@H]2CC[C@@H]3[C@H](CC[C@@]4(C)[C@H]3C[C@H]([N+]3(C)CCCCC3)[C@@H]4OC(C)=O)[C@@]2(C)C[C@@H]1N1CCCCC1, the Potency was “inactive”. With CC(=O)/C(C)=C/C1C(C)=CCCC1(C)C (stereo not given) the Potency was “inactive”. In the case of N#Cc1c(F)cccc1F, the Potency is reported as “inactive”. For CN(C)CCCOc1nn(Cc2ccccc2)c2ccccc12, the Potency was 12.7 µM (active). In the case of COc1ccc(OC)c(OC)c1, the Potency is reported as “inactive”. For NC(N)=NN=C(/C=C/c1ccc([N+](=O)[O-])o1)/C=C/c1ccc([N+](=O)[O-])o1, the Potency was 0.75 µM (active). For Cl/C(=C\n1cncn1)c1ccc(Cl)cc1Cl, the Potency was “inactive”. For CN1CCC[C@@H]1c1cccnc1, the Potency was “inactive”. With Cc1c(Cn2ccnc2)c2ccccc2n1CCC(=O)O the Potency was “inactive”. For Cc1ccc(C(=O)C(C)CN2CCCCC2)cc1 (stereo not given), the Potency was 29.8 µM (active). With C=Cc1c(C)c2cc3[nH]c(cc4nc(cc5nc(cc1[nH]2)C(C)=C5CCC(=O)O)C(CCC(=O)O)=C4C)c(C)c3C=C the Potency was “inactive”. For CCCCCCCCC(CO)CCCCCC (stereo not given), the Potency was “inactive”. In the case of CC(=O)CC(=O)c1ccccc1, the Potency is reported as “inactive”.
